From publication PMC7862700, “An all-to-all approach to the identification of sequence-specific readers for epigenetic DNA modifications on cytosine”

Key:
Experiment in all cases: DAPPL (digital affinity profiling via proximity ligation, sequencing); 10 mM Tris-HCl pH 7.5, 50 mM NaCl, 1 mM DTT, 4% glycerol, room temperature, 30 min; GST-TFs on glutathione beads, 16-mer random dsDNA library, 0.1% formaldehyde crosslink after washing; high values mean tight binding
Settings in all cases: protein: recombinant; tags: N-terminal GST; dsDNA, one strand shown
ERF = molecular target: T1, ERF (Homo sapiens, UniProt P50548 1-548)
T1 sequence: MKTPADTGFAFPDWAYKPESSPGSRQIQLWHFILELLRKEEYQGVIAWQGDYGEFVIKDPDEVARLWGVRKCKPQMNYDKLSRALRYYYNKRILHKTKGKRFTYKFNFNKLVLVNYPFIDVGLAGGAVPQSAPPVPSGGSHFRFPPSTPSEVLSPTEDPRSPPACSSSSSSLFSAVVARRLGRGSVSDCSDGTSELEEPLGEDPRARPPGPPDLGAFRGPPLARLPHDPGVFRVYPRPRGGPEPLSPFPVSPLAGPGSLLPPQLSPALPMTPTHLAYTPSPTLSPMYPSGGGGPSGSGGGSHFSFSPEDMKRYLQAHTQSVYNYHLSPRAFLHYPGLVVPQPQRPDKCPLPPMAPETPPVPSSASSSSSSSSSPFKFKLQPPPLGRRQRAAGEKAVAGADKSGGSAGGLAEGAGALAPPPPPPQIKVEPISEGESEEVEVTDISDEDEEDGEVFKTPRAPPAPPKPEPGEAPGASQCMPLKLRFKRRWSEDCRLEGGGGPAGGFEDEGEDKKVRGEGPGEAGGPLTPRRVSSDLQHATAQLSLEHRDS
How it was run: (§1)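 After expression in yeast as GST fusions, human transcription factors were bound to glutathione beads, DNA-barcoded and mixed with a tag-only sample. The pools were incubated with 200 nmole of a 16-mer random double-stranded DNA library in Tris/NaCl/DTT/glycerol buffer (30 min, room temperature), washed and crosslinked with 0.1% formaldehyde. Proximity ligation with BsaI/T4 ligase ran for 1 h at 37 °C, before PCR amplification and sequencing on an Illumina NextSeq500. Binding signal is a hexamer's read frequency for a factor divided by its frequency for the tag-only sample.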

ETV3L = molecular target: T2, ETV3L (Homo sapiens, UniProt Q6ZN32 1-361)
T2 sequence: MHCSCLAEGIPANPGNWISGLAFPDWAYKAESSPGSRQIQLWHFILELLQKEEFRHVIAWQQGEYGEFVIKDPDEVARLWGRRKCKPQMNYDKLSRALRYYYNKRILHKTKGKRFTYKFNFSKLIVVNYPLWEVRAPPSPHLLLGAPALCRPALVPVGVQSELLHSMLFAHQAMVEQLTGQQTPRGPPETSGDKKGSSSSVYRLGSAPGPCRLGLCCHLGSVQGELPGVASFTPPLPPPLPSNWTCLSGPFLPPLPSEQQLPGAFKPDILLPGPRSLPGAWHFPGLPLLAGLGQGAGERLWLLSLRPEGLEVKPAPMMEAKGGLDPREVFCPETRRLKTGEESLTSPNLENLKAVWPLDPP
How it was run: as §1

ETS2 = molecular target: T3, ETS2 (Homo sapiens, UniProt P15036 1-469)
T3 sequence: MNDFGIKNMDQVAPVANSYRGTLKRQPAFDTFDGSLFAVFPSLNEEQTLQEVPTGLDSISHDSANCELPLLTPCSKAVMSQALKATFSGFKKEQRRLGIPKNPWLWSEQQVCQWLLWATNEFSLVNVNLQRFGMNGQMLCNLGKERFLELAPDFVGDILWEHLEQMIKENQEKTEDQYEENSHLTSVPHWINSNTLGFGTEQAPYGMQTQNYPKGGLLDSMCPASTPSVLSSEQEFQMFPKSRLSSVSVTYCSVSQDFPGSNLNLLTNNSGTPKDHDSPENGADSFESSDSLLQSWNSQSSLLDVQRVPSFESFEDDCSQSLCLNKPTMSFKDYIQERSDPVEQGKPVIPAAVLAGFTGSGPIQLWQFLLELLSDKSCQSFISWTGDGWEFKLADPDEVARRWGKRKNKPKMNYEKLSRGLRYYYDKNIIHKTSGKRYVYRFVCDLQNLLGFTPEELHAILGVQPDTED
How it was run: as §1

SPDEF = molecular target: T4, SPDEF (Homo sapiens, UniProt O95238 1-335)
T4 sequence: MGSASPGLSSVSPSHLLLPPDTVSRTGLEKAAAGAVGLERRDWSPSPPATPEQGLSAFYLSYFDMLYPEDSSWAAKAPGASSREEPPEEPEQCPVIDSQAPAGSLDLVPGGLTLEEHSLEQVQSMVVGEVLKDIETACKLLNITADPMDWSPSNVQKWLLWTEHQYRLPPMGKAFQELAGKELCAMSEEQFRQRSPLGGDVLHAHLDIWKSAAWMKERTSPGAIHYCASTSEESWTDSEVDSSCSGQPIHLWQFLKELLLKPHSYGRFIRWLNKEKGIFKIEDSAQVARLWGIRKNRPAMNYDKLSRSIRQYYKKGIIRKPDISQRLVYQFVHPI
How it was run: as §1

ETV7 = molecular target: T5, ETV7 (Homo sapiens, UniProt Q9Y603 1-341)
T5 sequence: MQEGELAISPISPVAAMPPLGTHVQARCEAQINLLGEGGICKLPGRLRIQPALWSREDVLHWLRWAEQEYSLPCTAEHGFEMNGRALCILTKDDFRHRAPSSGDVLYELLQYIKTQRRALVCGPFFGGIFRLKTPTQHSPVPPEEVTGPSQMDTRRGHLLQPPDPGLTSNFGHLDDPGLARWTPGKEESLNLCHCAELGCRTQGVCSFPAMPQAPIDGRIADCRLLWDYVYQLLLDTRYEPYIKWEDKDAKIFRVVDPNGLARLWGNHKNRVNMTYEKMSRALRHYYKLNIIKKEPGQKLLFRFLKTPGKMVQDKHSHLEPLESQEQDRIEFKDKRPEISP
How it was run: as §1

ELF5 = molecular target: T6, ELF5 (Homo sapiens, UniProt Q9UKW6-2 1-255)
T6 sequence: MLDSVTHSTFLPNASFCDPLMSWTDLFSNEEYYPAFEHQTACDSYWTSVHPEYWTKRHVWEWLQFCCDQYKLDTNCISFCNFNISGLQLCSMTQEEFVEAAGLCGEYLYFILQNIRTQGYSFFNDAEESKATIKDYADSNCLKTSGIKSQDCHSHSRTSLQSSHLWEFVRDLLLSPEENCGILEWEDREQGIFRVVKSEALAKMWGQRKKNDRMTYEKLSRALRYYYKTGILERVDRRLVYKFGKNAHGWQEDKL
How it was run: as §1

ETV6 = ETV6 (Homo sapiens, UniProt P41212 1-452)
ETV6, sequence (P41212 whole entry): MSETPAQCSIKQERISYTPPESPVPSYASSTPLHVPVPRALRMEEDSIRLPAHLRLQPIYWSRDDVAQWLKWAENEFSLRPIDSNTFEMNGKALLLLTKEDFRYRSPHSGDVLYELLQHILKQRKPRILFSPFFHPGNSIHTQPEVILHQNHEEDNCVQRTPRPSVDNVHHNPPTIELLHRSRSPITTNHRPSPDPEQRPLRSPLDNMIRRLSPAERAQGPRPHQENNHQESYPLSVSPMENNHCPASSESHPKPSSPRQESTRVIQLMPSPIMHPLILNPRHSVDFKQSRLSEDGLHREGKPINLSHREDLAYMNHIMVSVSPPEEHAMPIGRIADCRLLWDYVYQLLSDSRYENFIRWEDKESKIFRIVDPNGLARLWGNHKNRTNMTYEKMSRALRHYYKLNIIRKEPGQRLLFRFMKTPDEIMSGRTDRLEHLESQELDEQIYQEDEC
How it was run: as §1

ETV3 = molecular target: T7, ETV3 (Homo sapiens, UniProt P41162-2 1-143)
T7 sequence: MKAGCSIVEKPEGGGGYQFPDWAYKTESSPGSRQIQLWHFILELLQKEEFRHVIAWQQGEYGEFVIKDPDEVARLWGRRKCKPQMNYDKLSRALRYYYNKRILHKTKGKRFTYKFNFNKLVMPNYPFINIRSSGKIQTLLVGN
How it was run: as §1

Sequence	binding signal (ERF)	binding signal (ETV3L)	binding signal (ETS2)	binding signal (SPDEF)	binding signal (ETV7)	binding signal (ELF5)	binding signal (ETV6)	binding signal (ETV3)
CCCTGT	1.19 fold enrichment (6-mer frequency, TF over GST control)	1.06 fold enrichment (6-mer frequency, TF over GST control)	1.06 fold enrichment (6-mer frequency, TF over GST control)	1.02 fold enrichment (6-mer frequency, TF over GST control)	1.03 fold enrichment (6-mer frequency, TF over GST control)	1.08 fold enrichment (6-mer frequency, TF over GST control)	1.06 fold enrichment (6-mer frequency, TF over GST control)	
TCGAAT	1.13 fold enrichment (6-mer frequency, TF over GST control)	1.09 fold enrichment (6-mer frequency, TF over GST control)	1.06 fold enrichment (6-mer frequency, TF over GST control)	1.09 fold enrichment (6-mer frequency, TF over GST control)	1.23 fold enrichment (6-mer frequency, TF over GST control)	1.02 fold enrichment (6-mer frequency, TF over GST control)	1.13 fold enrichment (6-mer frequency, TF over GST control)	
ACACGA	1.15 fold enrichment (6-mer frequency, TF over GST control)	1.04 fold enrichment (6-mer frequency, TF over GST control)	1.08 fold enrichment (6-mer frequency, TF over GST control)	1.03 fold enrichment (6-mer frequency, TF over GST control)	1.11 fold enrichment (6-mer frequency, TF over GST control)	1.03 fold enrichment (6-mer frequency, TF over GST control)	1.06 fold enrichment (6-mer frequency, TF over GST control)	
GTAACA	1.1 fold enrichment (6-mer frequency, TF over GST control)	1.07 fold enrichment (6-mer frequency, TF over GST control)	1.08 fold enrichment (6-mer frequency, TF over GST control)	1.14 fold enrichment (6-mer frequency, TF over GST control)	1.08 fold enrichment (6-mer frequency, TF over GST control)	1.1 fold enrichment (6-mer frequency, TF over GST control)	1.09 fold enrichment (6-mer frequency, TF over GST control)	1.15 fold enrichment (6-mer frequency, TF over GST control)
GCAAAT	1.11 fold enrichment (6-mer frequency, TF over GST control)	1.05 fold enrichment (6-mer frequency, TF over GST control)	1.01 fold enrichment (6-mer frequency, TF over GST control)	1.11 fold enrichment (6-mer frequency, TF over GST control)	1.04 fold enrichment (6-mer frequency, TF over GST control)	1.01 fold enrichment (6-mer frequency, TF over GST control)	1 fold enrichment (6-mer frequency, TF over GST control)	
ACGTAC	1.16 fold enrichment (6-mer frequency, TF over GST control)	1.12 fold enrichment (6-mer frequency, TF over GST control)	1.19 fold enrichment (6-mer frequency, TF over GST control)	1.13 fold enrichment (6-mer frequency, TF over GST control)	1.24 fold enrichment (6-mer frequency, TF over GST control)	1.15 fold enrichment (6-mer frequency, TF over GST control)	1.25 fold enrichment (6-mer frequency, TF over GST control)	1.12 fold enrichment (6-mer frequency, TF over GST control)
GTCCAT	1.08 fold enrichment (6-mer frequency, TF over GST control)	1.24 fold enrichment (6-mer frequency, TF over GST control)	1.04 fold enrichment (6-mer frequency, TF over GST control)	1.02 fold enrichment (6-mer frequency, TF over GST control)	1.14 fold enrichment (6-mer frequency, TF over GST control)	1.07 fold enrichment (6-mer frequency, TF over GST control)	1.07 fold enrichment (6-mer frequency, TF over GST control)	1.11 fold enrichment (6-mer frequency, TF over GST control)
AATTTG	1.28 fold enrichment (6-mer frequency, TF over GST control)	1.3 fold enrichment (6-mer frequency, TF over GST control)	1.32 fold enrichment (6-mer frequency, TF over GST control)	1.24 fold enrichment (6-mer frequency, TF over GST control)	1.38 fold enrichment (6-mer frequency, TF over GST control)	1.33 fold enrichment (6-mer frequency, TF over GST control)	1.22 fold enrichment (6-mer frequency, TF over GST control)	1.39 fold enrichment (6-mer frequency, TF over GST control)
ATCCCA	1.21 fold enrichment (6-mer frequency, TF over GST control)	1.1 fold enrichment (6-mer frequency, TF over GST control)	1.03 fold enrichment (6-mer frequency, TF over GST control)	1.1 fold enrichment (6-mer frequency, TF over GST control)	1.2 fold enrichment (6-mer frequency, TF over GST control)	1.17 fold enrichment (6-mer frequency, TF over GST control)	1.12 fold enrichment (6-mer frequency, TF over GST control)	
TGTCTG	1.09 fold enrichment (6-mer frequency, TF over GST control)	1.05 fold enrichment (6-mer frequency, TF over GST control)	1.09 fold enrichment (6-mer frequency, TF over GST control)	1.15 fold enrichment (6-mer frequency, TF over GST control)	1.02 fold enrichment (6-mer frequency, TF over GST control)	1.15 fold enrichment (6-mer frequency, TF over GST control)	1.12 fold enrichment (6-mer frequency, TF over GST control)	
TACCCA	1.18 fold enrichment (6-mer frequency, TF over GST control)	1.06 fold enrichment (6-mer frequency, TF over GST control)	1.17 fold enrichment (6-mer frequency, TF over GST control)	1.09 fold enrichment (6-mer frequency, TF over GST control)	1.07 fold enrichment (6-mer frequency, TF over GST control)	1.09 fold enrichment (6-mer frequency, TF over GST control)	1 fold enrichment (6-mer frequency, TF over GST control)	1.06 fold enrichment (6-mer frequency, TF over GST control)
TACAAT	1.31 fold enrichment (6-mer frequency, TF over GST control)	1.25 fold enrichment (6-mer frequency, TF over GST control)	1.34 fold enrichment (6-mer frequency, TF over GST control)	1.28 fold enrichment (6-mer frequency, TF over GST control)	1.24 fold enrichment (6-mer frequency, TF over GST control)	1.24 fold enrichment (6-mer frequency, TF over GST control)	1.26 fold enrichment (6-mer frequency, TF over GST control)	1.28 fold enrichment (6-mer frequency, TF over GST control)
TTGAGC	1.04 fold enrichment (6-mer frequency, TF over GST control)	1.06 fold enrichment (6-mer frequency, TF over GST control)	1.03 fold enrichment (6-mer frequency, TF over GST control)	1.02 fold enrichment (6-mer frequency, TF over GST control)	1.1 fold enrichment (6-mer frequency, TF over GST control)	1 fold enrichment (6-mer frequency, TF over GST control)	1.08 fold enrichment (6-mer frequency, TF over GST control)	1 fold enrichment (6-mer frequency, TF over GST control)
CCTGCC	1.3 fold enrichment (6-mer frequency, TF over GST control)	1.24 fold enrichment (6-mer frequency, TF over GST control)	1.23 fold enrichment (6-mer frequency, TF over GST control)	1.31 fold enrichment (6-mer frequency, TF over GST control)	1.33 fold enrichment (6-mer frequency, TF over GST control)	1.35 fold enrichment (6-mer frequency, TF over GST control)	1.36 fold enrichment (6-mer frequency, TF over GST control)	1.28 fold enrichment (6-mer frequency, TF over GST control)
